In PubChem BioAssay (EPA / NIEHS) one finds outcome and AC50 data, which are given here for 7 compounds.

Active and inactive are the calls of the source. How the source made its calls: active means hit-call score of the fitted dose curve at least 0.9, where 1 is the maximum; inactive means score below 0.9.

Read-out in assay [1]: Vascular cell adhesion molecule 1 (VCAM1), VCAM1 (gene 7412)
As to the kind of experiment: BSK_4H_VCAM1: BioMAP Diversity Plus: 4H Assay for Vascular cell adhesion molecule 1 (VCAM1) Biomarker Activity (AID 2283033).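 On outcome: cell-surface VCAM-1 protein measured by ELISA.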 The conditions noted are these: primary human endothelial cells (HUVEC); actives raise or lower the signal. The essentials: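 In this human endothelial (HUVEC) system, biomarker ELISA was run 24 h after compound addition, and total protein in parallel wells was assessed by SRB at 560 nm; DMSO served as negative control.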

Read-out in assay [2]: Interferon-gamma inducible Protein 10 (IP10), CXCL10 (gene 3627)
Put plainly: BSK_BE3C_IP10: BioMAP Diversity Plus: BE3C Assay for Interferon-gamma inducible Protein 10 (IP10) Biomarker Activity (AID 2283034). As to conditions: primary human bronchial epithelial cells; actives raise or lower the signal. In short, it runs like this:
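BE3C cells (human bronchial epithelial, primary); 24 h exposure; ELISA for IP-10; DMSO-referenced bidirectional fit.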

Read-out in assay [3]: Transforming growth factor beta 1 (TGFb1), TGFB1 (gene 7040)
As to the kind of experiment: BSK_BE3C_TGFb1: BioMAP Diversity Plus: BE3C Assay for Transforming growth factor beta 1 (TGFb1) Biomarker Activity (AID 2283036;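 further: TGF-b1 protein level measured by ELISA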). The conditions noted are these: primary human bronchial epithelial cells; actives raise or lower the signal. In short, it runs like this: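 TGF-b1 measured via ELISA, 24 h after chemical dosing of human bronchial epithelial cells (BE3C). Overt cytotoxicity assessed in parallel by SRB (0.1%, TCA-fixed, 560 nm); analysis bidirectional relative to DMSO.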

Read-out in assay [4]: Plasminogen activator inhibitor-1 (PAI1), SERPINE1 (gene 5054)
Put plainly: BSK_BE3C_PAI1: BioMAP Diversity Plus: BE3C Assay for Plasminogen activator inhibitor-1 (PAI1) Biomarker Activity (AID 2283037). As to conditions: primary human bronchial epithelial cells; actives raise or lower the signal. In short, it runs like this: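 In this multiplexed primary-cell system, bronchial epithelial cells receive test chemical and are sampled at 24 h. PAI-1 is read by ELISA, with DMSO serving as negative control for bidirectional fitting.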

Read-out in assay [5]: urokinase plasminogen activator (uPA), PLAU (gene 5328)
Put plainly: BSK_BE3C_uPA: BioMAP Diversity Plus: BE3C Assay for urokinase plasminogen activator (uPA) Biomarker Activity (AID 2283038).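 On outcome: uPA protein level quantified by ELISA in cell cultures; uPA read one day after compound addition.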 The conditions noted are these: primary human bronchial epithelial cells; actives raise or lower the signal. In short, it runs like this: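 ELISA read-out of uPA in human lung primary bronchial epithelial cultures, 24 h post-dosing. Gain or loss of signal fitted bidirectionally relative to DMSO baseline; cytotoxicity checked in parallel cultures via SRB total protein stain.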

Read-out in assay [6]: Urokinase-type plasminogen activator receptor (uPAR), PLAUR (gene 5329)
Put plainly: BSK_BE3C_uPAR: BioMAP Diversity Plus: BE3C Assay for Urokinase-type plasminogen activator receptor (uPAR) Biomarker Activity (AID 2283039).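 Further: uPAR protein level measured by ELISA on the cells; cells exposed to compound for one day before measurement.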 As to conditions: primary human bronchial epithelial cells; actives raise or lower the signal. The essentials:
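Chemically treated human bronchial epithelial cells (lung primary) are assayed for uPAR by ELISA after 24 h, with data fitted in both directions using DMSO as negative control.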

Read-out in assay [7]: Interleukin-6 (IL6), IL6 (gene 3569)
Put plainly: BSK_CASM3C_IL6: BioMAP Diversity Plus: CASM3C Assay for Interleukin-6 (IL6) Biomarker Activity for (AID 2283040). As to conditions: primary human coronary artery smooth muscle cells; actives raise or lower the signal.

Read-out in assay [8]: Tissue plasminogen activator (tPA), PLAT (gene 5327)
As to the kind of experiment: BSK_BE3C_tPA: BioMAP Diversity Plus: BE3C Assay for Tissue plasminogen activator (tPA) Biomarker Activity (AID 2283041).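 Further: tPA level quantified by ELISA one day after compound addition.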 The conditions noted are these: primary human bronchial epithelial cells; actives raise or lower the signal. In short, it runs like this:
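Using human lung primary bronchial epithelial cells, tPA was measured by ELISA 24 h after dosing; data fitted relative to DMSO.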

Read-out in assay [9]: Interleukin-8 (IL8), CXCL8 (gene 3576)
Put plainly: BSK_CASM3C_IL8: BioMAP Diversity Plus: CASM3C Assay for Interleukin-8 (IL8) Biomarker Activity (AID 2283042).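 Further: IL-8 protein level quantified by ELISA.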 As to conditions: primary human coronary artery smooth muscle cells; actives raise or lower the signal.

Read-out in assay [10]: Human Leukocyte Antigen - DR isotype (HLADR), HLA-DRA (gene 3122)
As to the kind of experiment: BSK_CASM3C_HLADR: BioMAP Diversity Plus: CASM3C Assay for Human Leukocyte Antigen - DR isotype (HLADR) Biomarker Activity (AID 2283043).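 Further: cell-surface HLA-DR protein level quantified by ELISA.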 As to conditions: primary human coronary artery smooth muscle cells; actives raise or lower the signal.

Read-out in assay [11]: Macrophage colony-stimulating factor (MCSF), CSF1 (gene 1435)
Put plainly: BSK_CASM3C_MCSF: BioMAP Diversity Plus: CASM3C Assay for Macrophage colony-stimulating factor (MCSF) Biomarker Activity (AID 2283044).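 Further: M-CSF protein amount quantified by ELISA after 24 h exposure.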 As to conditions: primary human coronary artery smooth muscle cells; actives raise or lower the signal.

Read-out in assay [12]: Low-density lipoprotein receptor (LDLR), LDLR (gene 3949)
Put plainly: BSK_CASM3C_LDLR: BioMAP Diversity Plus: CASM3C Assay for Low-density lipoprotein receptor (LDLR) Biomarker Activity (AID 2283045).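 Further: LDLR protein level on the cell surface quantified by ELISA.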 The conditions noted are these: primary human coronary artery smooth muscle cells; actives raise or lower the signal.

Read-out in assay [13]: Monocyte Chemoattractant Protein-1 (MCP1), CCL2 (gene 6347)
Put plainly: BSK_CASM3C_MCP1: BioMAP Diversity Plus: CASM3C Assay for Monocyte Chemoattractant Protein-1 (MCP1) Biomarker Activity (AID 2283046).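 Further: MCP-1 level quantified by ELISA 24 h after dosing.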 The conditions noted are these: primary human coronary artery smooth muscle cells; actives raise or lower the signal.

Assay [14] can be described thus: BSK_CASM3C_Proliferation: Cell Proliferation Assessment in the BioMAP Diversity Plus: CASM3C Assay (AID 2283047).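 Further: sulforhodamine B total protein stain as relative cell number at 560 nm; sub-confluent cells exposed 48 h before staining; fitted both ways against DMSO so gain or loss of cell number.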 As to conditions: primary human coronary artery smooth muscle cells.
Read-out in assay [15]: Monokine induced gamma interferon (MIG), CXCL9 (gene 4283)
As to the kind of experiment: BSK_CASM3C_MIG: BioMAP Diversity Plus: CASM3C Assay for Monokine induced gamma interferon (MIG) Biomarker Activity (AID 2283048).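 Further: MIG protein level measured by ELISA.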 As to conditions: primary human coronary artery smooth muscle cells; actives raise or lower the signal.

Read-out in assay [16]: serum amyloid A (SAA), SAA1 (gene 6288)
As to the kind of experiment: BSK_CASM3C_SAA: BioMAP Diversity Plus: CASM3C Assay for serum amyloid A (SAA) Biomarker Activity (AID 2283049).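 Further: SAA protein level quantified by ELISA.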 As to conditions: primary human coronary artery smooth muscle cells; actives raise or lower the signal.

Assay [17] in a line: BSK_CASM3C_SRB: Viability Assessment in the BioMAP Diversity Plus: CASM3C Assay (AID 2283050).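 Further: total protein by SRB staining as cytotoxicity measure in parallel cultures.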 The conditions noted are these: primary human coronary artery smooth muscle cells.
Read-out in assay [18]: Thrombomodulin, THBD (gene 7056)
As to the kind of experiment: BSK_CASM3C_Thrombomodulin: BioMAP Diversity Plus: CASM3C Assay for Thrombomodulin Biomarker Activity (AID 2283051).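 Further: thrombomodulin protein level measured by ELISA 24 h after dosing.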 As to conditions: primary human coronary artery smooth muscle cells; actives raise or lower the signal.

Read-out in assay [19]: Human Leukocyte Antigen - DR isotype (HLADR), HLA-DRA (gene 3122)
As to the kind of experiment: BSK_BE3C_HLADR: BioMAP Diversity Plus: BE3C Assay for Human Leukocyte Antigen - DR isotype (HLADR) Biomarker Activity (AID 2283032). As to conditions: primary human bronchial epithelial cells; actives raise or lower the signal. The essentials:
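BioMAP BE3C format: human bronchial epithelium, 24 h compound treatment, ELISA detection of HLA-DR, with bidirectional analysis relative to DMSO.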

Read-out in assay [20]: Monokine induced gamma interferon (MIG), CXCL9 (gene 4283)
As to the kind of experiment: BSK_BE3C_MIG: BioMAP Diversity Plus: BE3C Assay for Monokine induced gamma interferon (MIG) Biomarker Activity (AID 2283035). The conditions noted are these: primary human bronchial epithelial cells; actives raise or lower the signal. In short, it runs like this: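 Dose cells (human primary bronchial epithelial), incubate 24 h, quantify MIG by ELISA, then fit concentration–response in both directions relative to DMSO control.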

In the case of `CN(C)c1ccccc1`, the result in assay [1], in assay [2], in [3], in [4], in assay [5] and in [6] was inactive. The result in assay [7], in assay [8], in [9], in [10], in assay [11] and in assay [12] was inactive. For the same compound, the result in [13], in [14], in [15], in assay [16], in assay [17] and in assay [18] was inactive.
Turning to `[As]#[In]`, the result in [19], in [1], in [20], in assay [3], in [4] and in assay [5] was inactive. For the same compound, the result in assay [6], in [7], in assay [8], in [9], in [10] and in assay [11] was inactive. For the same compound, the outcome in [12], in assay [13], in assay [14], in assay [15], in assay [16] and in assay [17] was inactive. The outcome in assay [18] was inactive.
For `COC(=O)c1ccccc1N`, the result in assay [19], in [1], in [4], in [5], in assay [6] and in assay [7] was inactive. The result in assay [8], in assay [9], in assay [10], in assay [11], in assay [12] and in [13] was inactive. In addition, the result in assay [14], in assay [15], in [16], in [17] and in assay [18] was inactive.
Regarding `c1ccc(C2CO2)cc1` (stereo not given), the outcome in assay [1], in [2], in [20], in [3], in [4] and in [5] was inactive. The outcome in [6], in assay [7], in assay [8], in [9], in assay [10] and in assay [11] was inactive. Also, the outcome in [12], in assay [13], in assay [14], in assay [15], in [16] and in [17] was inactive. For the same compound, the outcome in assay [18] was inactive.
As for `O=[N+]([O-])C(Br)(CO)CO`, the AC50 in assay [1] is 27.1 µM (active); in [5] it was 4.02 µM (active); in assay [9], 34.3 µM (active); in [10], 29.5 µM (active); in assay [13], 28.1 µM (active); in [14] it was 24.7 µM (active). Further, the AC50 was 32.7 µM (active) in assay [15], 30.3 µM (active) in assay [16], 32.7 µM (active) in assay [17] and 24.7 µM (active) in [18]. Further, the outcome in [2], in assay [20], in assay [6], in assay [7], in assay [8] and in assay [11] was inactive. Moreover, in [12], the result was inactive.
For `CCC(C)c1ccc(O)cc1` (stereo not given), the outcome in assay [19], in assay [1], in [20], in assay [3], in assay [5] and in assay [6] was inactive. Moreover, the outcome in [7], in assay [8], in [9], in assay [10], in [11] and in assay [12] was inactive. Further, the outcome in [13], in assay [14], in assay [15], in assay [16], in assay [17] and in assay [18] was inactive.
Consider `CCCCCCCCCCCCCN1CC(C)OC(C)C1` (stereo not given), for which the outcome in assay [1], in assay [20], in [4], in assay [5], in assay [6] and in assay [7] was inactive. For the same compound, the outcome in [8], in [9], in assay [10], in assay [11], in [12] and in [13] was inactive. The result in assay [14], in [15], in assay [16], in assay [17] and in assay [18] was inactive.
